According to PubChem BioAssay (Tox21):
“And” between values parts separate entries of the source, which are not always exact repeats. Identical values can stand only once. Records with an inconclusive call do not appear. Where a structure was tested more than once in an assay, its records may differ in their call. The source made the active and inactive calls. Calls come from the whole dose curve; as a rule, active = well fitted curve in the direction sought with a large enough effect in the repeat runs; inconclusive = weak or mixed curves; inactive = no such curve, though single readings can be large; an effect the other way counts as inactive or inconclusive.

Tests used:
[1] = qHTS RealTime-Glo MT Cell Viability Assay in HepG2 cells - 40 hour (AID 1224870); note: nearly all actives have a fitted effect of over 50% in size
Summary of the method: (§1)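 HepG2 cells mixed with RealTime-Glo MT reagents (NanoLuc plus cell-permeant prosubstrate) were seeded at 600 cells/well, incubated 5 h at 37 C/5% CO2, then pinned with compounds in DMSO; nonlytic luminescence tracked viability during 40 h treatment.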

[2] = A CellTox Green Cytotoxicity Assay to monitor cytotoxicity in HEK293 cells - 40 hour (AID 1224871); note: nearly all actives have a fitted effect of over 45% in size
Summary of the method: (§2)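 Fluorescence from a DNA-binding dye excluded by viable cells was measured repeatedly in the same HEK293 wells (600 cells/well) during continuous compound exposure at 37 C. Each assay gives one read point: 0, 8, 16, 24, 32 or 40 h.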

[3] = qHTS RealTime-Glo MT Cell Viability Assay in HEK293 cells - 16 hour (AID 1224872); note: top concentration of the series differs between compounds; nearly all actives have a fitted effect of over 50% in size
Summary of the method: (§3)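 Assay medium contained NanoLuc luciferase plus cell-permeant prosubstrate, added with HEK293 cells at 600 cells/well. After 5 h at 37 C/5% CO2 compounds were added; plates stayed at 37 C for 40 h with serial luminescence reads.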

[4] = qHTS RealTime-Glo MT Cell Viability Assay in HepG2 cells - 8 hour (AID 1224873); note: nearly all actives have a fitted effect of over 55% in size
Summary of the method: as §1

[5] = qHTS RealTime-Glo MT Cell Viability Assay in HEK293 cells - 40 hour (AID 1224874); conditions: RealTime-Glo luminescence; max response: active compounds read low; note: nearly all actives have a fitted effect of over 50% in size; note: potency is the fitted concentration of half-maximal effect
Summary of the method: (§4)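 Luminescence, which tracks viable cell number through reduction of the prosubstrate to a NanoLuc substrate, was read over continuous 37 C culture. Cells (600/well) were premixed with reagent and rested 5 h before 23 nL of compound in DMSO was pinned.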

[6] = A CellTox Green Cytotoxicity Assay to monitor cytotoxicity in HEK293 cells - 24 hour (AID 1224875); note: series mostly up to about 77 µM; nearly all actives have a fitted effect of over 45% in size
Summary of the method: as §2

[7] = A CellTox Green Cytotoxicity Assay to monitor cytotoxicity in HepG2 cells - 16 hour (AID 1224876); note: nearly all actives have a fitted effect of over 45% in size
Summary of the method: (§5)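 Real-time cytotoxicity: fluorescence of a cell-impermeant cyanine dye binding DNA of dead HepG2 cells, measured repeatedly (0–40 h) during compound exposure at 37 C. Cells seeded 600/well with reagent, dosed after 5 h.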

[8] = qHTS RealTime-Glo MT Cell Viability Assay in HepG2 cells - 32 hour (AID 1224877); note: nearly all actives have a fitted effect of over 55% in size
Summary of the method: (§6)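 qHTS, HepG2, 600 cells/well, RealTime-Glo (NanoLuc + prosubstrate) added with cells; 5 h preincubation; DMSO compound addition; 37 C; luminescence at 0/8/16/24/32/40 h.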

[9] = A CellTox Green Cytotoxicity Assay to monitor cytotoxicity in HepG2 cells - 24 hour (AID 1224878); note: nearly all actives have a fitted effect of over 45% in size
Summary of the method: as §5

[10] = A CellTox Green Cytotoxicity Assay to monitor cytotoxicity in HepG2 cells - 40 hour (AID 1224879); note: nearly all actives have a fitted effect of over 40% in size
Summary of the method: as §5

[11] = qHTS RealTime-Glo MT Cell Viability Assay in HEK293 cells - 0 hour (AID 1224880)
Summary of the method: as §4

[12] = A CellTox Green Cytotoxicity Assay to monitor cytotoxicity in HEK293 cells - 32 hour (AID 1224881); note: nearly all actives have a fitted effect of over 40% in size
Summary of the method: as §2

[13] = A CellTox Green Cytotoxicity Assay to monitor cytotoxicity in HepG2 cells - 0 hour (AID 1224882); note: nearly all actives have a fitted effect of over 35% in size
Summary of the method: as §5

[14] = A CellTox Green Cytotoxicity Assay to monitor cytotoxicity in HepG2 cells - 32 hour (AID 1224883); note: nearly all actives have a fitted effect of over 50% in size
Summary of the method: as §5

[15] = A CellTox Green Cytotoxicity Assay to monitor cytotoxicity in HEK293 cells - 8 hour (AID 1224884); note: nearly all actives have a fitted effect of over 35% in size
Summary of the method: as §2

[16] = qHTS RealTime-Glo MT Cell Viability Assay in HepG2 cells - 16 hour (AID 1224885); note: nearly all actives have a fitted effect of over 50% in size
Summary of the method: as §6

[17] = qHTS RealTime-Glo MT Cell Viability Assay in HEK293 cells - 24 hour (AID 1224886)
Summary of the method: as §3

[18] = qHTS RealTime-Glo MT Cell Viability Assay in HEK293 cells - 8 hour (AID 1224887)
Summary of the method: as §4

[19] = qHTS RealTime-Glo MT Cell Viability Assay in HepG2 cells - 0 hour (AID 1224889); note: nearly all actives have a fitted effect of over 50% in size
Summary of the method: as §6

[20] = A CellTox Green Cytotoxicity Assay to monitor cytotoxicity in HEK293 cells - 16 hour (AID 1224888); note: nearly all actives have a fitted effect of over 35% in size
Summary of the method: as §2
% is set by controls: 0 for no effect and ±100 for the full control effect.

NNc1ccccc1
inactive: outcome [1] | Potency [2] | outcome [3] | outcome [4] | max response [5] 3.45% [middle of 5 runs] | Potency [6] | Potency [7] | outcome [8] | Potency [9] | Potency [10] | outcome [11] | Potency [12] | Potency [13] | Potency [14] | Potency [15] | outcome [16] | outcome [17] | outcome [18] | outcome [19]

CNC(=O)O/N=C/C(C)(C)S(C)=O (stereo not given)
inactive: outcome [1] | Potency [2] | outcome [3] | outcome [4] | max response [5] 16.8% and -17.7% | Potency [6] | Potency [7] | outcome [8] | Potency [9] | Potency [10] | outcome [11] | Potency [12] | Potency [13] | Potency [14] | outcome [17] | outcome [18] | Potency [20] | outcome [19]

CCSC(=O)N1CCCCCC1
active: Potency [5] 12 µM
inactive: outcome [1] | Potency [2] | outcome [3] | outcome [4] | max response [5] 3.34% | Potency [6] | Potency [7] | outcome [8] | Potency [9] | Potency [10] | outcome [11] | Potency [12] | Potency [13] | Potency [14] | Potency [15] | outcome [17] | outcome [18] | Potency [20] | outcome [19]

CCCCC(CC)C(=O)Cl (stereo not given)
inactive: outcome [1] | Potency [2] | outcome [3] | outcome [4] | max response [5] 14.8% and -0.733% | Potency [6] | Potency [7] | outcome [8] | Potency [9] | Potency [10] | outcome [11] | Potency [12] | Potency [13] | Potency [14] | outcome [17] | outcome [18] | outcome [19]

Cc1cc(O)ccc1Cl
inactive: outcome [1] | Potency [2] | outcome [3] | outcome [4] | max response [5] -0.728% and -2.63% and 0.546% | Potency [6] | Potency [7] | outcome [8] | Potency [9] | outcome [11] | Potency [12] | Potency [13] | Potency [14] | Potency [15] | outcome [16] | outcome [17] | outcome [18] | Potency [20] | outcome [19]

CC(C)CCCCCCOC(=O)c1ccccc1C(=O)OCCCCCCC(C)C
inactive: outcome [1] | Potency [2] | outcome [3] | outcome [4] | max response [5] 12.6% and 8.04% and 6.43% | Potency [6] | Potency [7] | outcome [8] | Potency [9] | Potency [10] | outcome [11] | Potency [12] | Potency [13] | Potency [14] | Potency [15] | outcome [16] | outcome [17] | outcome [18] | Potency [20] | outcome [19]

Cc1cccc(N)c1
inactive: outcome [1] | Potency [2] | outcome [3] | outcome [4] | max response [5] 6.61% and 3.01% | Potency [6] | Potency [7] | outcome [8] | Potency [9] | Potency [10] | outcome [11] | Potency [12] | Potency [13] | Potency [14] | outcome [16] | outcome [17] | outcome [18] | Potency [20] | outcome [19]

C=CC(=O)OCCCCCC(C)C
inactive: outcome [1] | Potency [2] | outcome [3] | outcome [4] | max response [5] -0.829% and 3.33% | Potency [6] | Potency [7] | outcome [8] | Potency [9] | Potency [10] | outcome [11] | Potency [12] | Potency [13] | Potency [14] | outcome [16] | outcome [17] | outcome [18] | Potency [20] | outcome [19]

CNC(=O)Oc1cccc2ccccc12
inactive: outcome [1] | Potency [2] | outcome [3] | outcome [4] | max response [5] -29.1% and -20.7% and -13.7% | Potency [6] | Potency [7] | outcome [8] | Potency [9] | Potency [10] | outcome [11] | Potency [12] | Potency [13] | Potency [14] | Potency [15] | outcome [16] | outcome [17] | outcome [18] | outcome [19]

O=C(O)Cc1ccccc1
inactive: outcome [1] | Potency [2] | outcome [3] | outcome [4] | max response [5] 21.7% and 3.56% | Potency [6] | Potency [7] | outcome [8] | Potency [9] | Potency [10] | outcome [11] | Potency [12] | Potency [13] | Potency [14] | Potency [15] | outcome [17] | outcome [18] | Potency [20] | outcome [19]

C=CC(=O)OCC(CC)CCCC (stereo not given)
inactive: outcome [1] | Potency [2] | outcome [3] | outcome [4] | max response [5] 13.3% | Potency [6] | Potency [7] | outcome [8] | Potency [9] | Potency [10] | outcome [11] | Potency [12] | Potency [13] | Potency [14] | Potency [15] | outcome [17] | outcome [18] | Potency [20] | outcome [19]

CN(C)C(=O)Cl
inactive: outcome [1] | Potency [2] | outcome [3] | outcome [4] | max response [5] 1.46% and 5.01% | Potency [6] | Potency [7] | outcome [8] | Potency [9] | Potency [10] | outcome [11] | Potency [12] | Potency [13] | Potency [14] | Potency [15] | outcome [17] | outcome [18] | Potency [20] | outcome [19]

COc1cc(-c2ccc(N)c(OC)c2)ccc1N
inactive: outcome [1] | Potency [2] | outcome [3] | outcome [4] | max response [5] -23.4% and -26.2% | Potency [6] | Potency [7] | outcome [8] | Potency [9] | outcome [11] | Potency [12] | Potency [13] | Potency [14] | outcome [17] | outcome [18] | Potency [20] | outcome [19]
active: Potency [5] 37.1 µM
